Laboratory results published in publication PMC4336329 (PLoS ONE, 2015).
The whole screen tested about 310,000 compounds, of which about 14,000 (4.5%) showed an effect of 50% or more. Effects have a minus sign here. The entries come from a sample that favours strong results as a whole.

biological target: human ether-à-go-go-related gene (hERG) potassium channel (human, UniProt Q12809); test: primary screen, population patch clamp on CHO cells stably expressing hERG; higher = less effect of the substance
Sequence (Q12809 whole entry, looked up): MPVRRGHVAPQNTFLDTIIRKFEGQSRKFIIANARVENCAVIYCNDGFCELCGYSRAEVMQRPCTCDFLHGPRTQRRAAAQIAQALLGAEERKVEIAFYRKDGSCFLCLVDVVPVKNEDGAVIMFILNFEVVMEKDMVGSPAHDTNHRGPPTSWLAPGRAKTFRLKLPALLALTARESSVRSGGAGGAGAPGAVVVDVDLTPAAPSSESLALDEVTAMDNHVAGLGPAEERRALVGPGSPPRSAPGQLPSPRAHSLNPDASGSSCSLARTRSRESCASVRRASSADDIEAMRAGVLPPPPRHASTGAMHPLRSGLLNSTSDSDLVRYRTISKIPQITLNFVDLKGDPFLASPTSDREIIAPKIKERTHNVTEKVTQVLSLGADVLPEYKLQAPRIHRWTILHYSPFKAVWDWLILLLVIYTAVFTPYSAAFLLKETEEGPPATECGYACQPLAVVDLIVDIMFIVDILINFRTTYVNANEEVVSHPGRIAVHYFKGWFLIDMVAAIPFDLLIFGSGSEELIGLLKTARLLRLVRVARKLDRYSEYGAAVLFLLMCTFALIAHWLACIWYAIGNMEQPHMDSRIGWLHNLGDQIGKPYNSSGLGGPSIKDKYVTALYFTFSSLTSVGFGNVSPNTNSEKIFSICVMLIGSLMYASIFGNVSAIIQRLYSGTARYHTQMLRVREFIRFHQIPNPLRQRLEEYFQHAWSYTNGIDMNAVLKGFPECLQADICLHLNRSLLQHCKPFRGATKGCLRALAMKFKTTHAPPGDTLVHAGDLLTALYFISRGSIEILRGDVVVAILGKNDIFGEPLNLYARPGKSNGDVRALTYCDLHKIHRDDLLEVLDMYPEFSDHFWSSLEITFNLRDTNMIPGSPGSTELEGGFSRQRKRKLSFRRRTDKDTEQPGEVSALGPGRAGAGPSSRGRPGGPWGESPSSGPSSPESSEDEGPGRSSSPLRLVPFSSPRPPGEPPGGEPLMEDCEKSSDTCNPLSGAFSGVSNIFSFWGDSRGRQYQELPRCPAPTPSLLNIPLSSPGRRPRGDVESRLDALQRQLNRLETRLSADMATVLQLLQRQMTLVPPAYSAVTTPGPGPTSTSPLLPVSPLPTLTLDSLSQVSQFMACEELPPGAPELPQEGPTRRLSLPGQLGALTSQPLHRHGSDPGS
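Also: peak tail current of the secondary pulse compared with the same well before compound.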

Row | Compound | hERG current change (%, negative = inhibition) at 10uM [%]
1 | Cc1ccc(NCc2nnc(SCC(=O)Nc3nnc(C)s3)n2C)cc1 | -1.72
2 | CCCCNC(=O)CC1N=C2c3ccccc3N=C(SCC(=O)Nc3cccc(C)c3)N2C1=O (centres unmarked) | -52.6
3 | CSc1ccccc1NC(=O)Cn1ccsc1=N | 33.3
4 | O=C(C[n+]1ccccc1)c1ccc(-c2ccccc2)cc1.[Br-] | -21.4
5 | CCOC(=O)c1cccc(NC(=O)CSc2nnc(COc3ccc(Cl)cc3)o2)c1 | 16.3
6 | CC1C(=O)NN=C1C(=O)N/N=C/c1cccs1 (centres unmarked) | 17.3
7 | Cc1ccc(SC[C@H](Cc2ccccc2)N2CC[C@@H](C)CCC2=O)cc1 | -28.7
8 | Cc1ccccc1-[n+]1c(-c2ccccc2)cc(-c2ccccc2)cc1-c1ccccc1.[O-][Cl+3]([O-])([O-])[O-] | -76.3
9 | COc1cccc(NC(=O)C23CCC(C)(C(=O)O2)C3(C)C)c1 (centres unmarked) | -5.46
10 | O=C1CC2(CCCCC2)Oc2ccc(F)cc21 | -4.03
11 | CC1CCC2(CC1)NC(=O)N(NC(=O)c1cccs1)C2=O (centres unmarked) | 9.08
12 | CN1CCCC(C(=O)c2ccc(Cl)cc2)C1 (centres unmarked) | -23
13 | CCN1CCN(Cc2cc(Br)cc(Br)c2O)CC1 | -50.6
14 | O=C(NC1=NCCS1)c1cc(Cl)ccc1Cl | -24
15 | Cc1ccc(C2/C(=C(/O)c3ccccc3)C(=O)C(=O)N2CCN2CCOCC2)o1 (centres unmarked) | -2.22
16 | COC(=O)c1cnn(-c2ccc(Cl)cc2)c1/C=N/NC(N)=S | 7.44
17 | O=C(Nc1ccc(S(=O)(=O)C(F)F)cc1)c1ccc2c(=O)n3c(nc2c1)CCC3 | 24.1
18 | O=C(NC1CC1)C1=C[C@@H](c2ccc(C(F)(F)F)cc2)C[C@@H](OCc2ccc(CO)cc2)O1 | -63.2
19 | Cc1ccccc1-c1noc(N)c1C#N | 0.198

Row | Compound | hERG current change (%, negative = inhibition) at 10uM [%]
20 | CC(OC(=O)c1ccc(Cl)c(S(=O)(=O)N2CCOCC2)c1)C(=O)NC1CCCCC1C (centres unmarked) | -35.9
21 | CCOC(=O)C1CCN(CC(O)COc2ccc(C(C)(C)C)cc2)CC1.Cl (centres unmarked) | -70.4
22 | CC1=C(C#N)C(=O)N(C2CCS(=O)(=O)C2)C(=O)/C1=C\c1ccco1 (centres unmarked) | 7.81
23 | COc1ccc(/C=C2\SC(=O)N(CC(=O)NCCCn3ccnc3)C2=O)cc1 | -44.5
24 | CCCCNc1nc(N)nc(-c2cc(Cl)ccc2O)n1 | 20.9
25 | O=C(COC(=O)c1cnccn1)NCc1ccc(Cl)cc1 | -3.54
26 | CCOC(=O)C1CCN(CCC(=O)Nc2ccc(Br)c(C)c2)CC1 | -62.8
27 | Cc1ccc(CN2CCN(C3CCCC3)C(CCO)C2)s1 (centres unmarked) | -22.4
28 | Cc1ccc(-c2nc(N/N=C/c3ccncc3)c3ccccc3n2)cc1 | 3.06
29 | COc1cccc(C(c2nnnn2Cc2ccccc2)N2CCN(C3CCCC3)CC2)c1OC.Cl (centres unmarked) | -32
30 | COc1cc(CN2CCC(CO)(CCOc3ccccc3)CC2)cc(OC)c1OC | -38.3
31 | Cn1c(N2CCN(c3ccccn3)CC2)nc2c1c(=O)n(Cc1ccc(Cl)cc1)c(=O)n2C | -18
32 | O=C(N/N=C/c1ccoc1)c1cc(Br)ccc1O | 14.2
33 | COC(=O)/C(=C\Nc1ccccc1N)c1ncc(C(F)(F)F)cc1Cl | 3.74
34 | O=C1Nc2cc(C(=O)N3CCC(N4CCCCC4)CC3)ccc2S/C1=C\c1ccccc1 | -58.3
35 | CCOC(=O)N1CCN(C(=O)c2ccc3c(c2)N(C)C(=O)/C(=C\c2ccc(OCC)c(OC)c2)S3)CC1 | -32.5
36 | C=CCn1c(SCC(=O)NC2CCS(=O)(=O)C2)nc2sc(CC)cc2c1=O (centres unmarked) | -47.8
37 | Cc1ccc(C(C)(C)C)c(OCCCCN2CCCC2)c1 | -19.9
38 | CC(C)(C)NC(=O)CN(CCN1CCOCC1)C(=O)CNS(=O)(=O)c1ccccc1 | 19.4

Row | Compound | hERG current change (%, negative = inhibition) at 10uM [%]
39 | O=C(CN(c1ccc2c(c1)OCCO2)S(=O)(=O)c1ccccc1)NCc1ccco1 | 4.37
40 | O=S(=O)(c1ccc(Nc2ccc(-c3ccc4c(c3)OCCO4)nn2)cc1)N1CCCC1 | 5.27
41 | COc1ccc(CNC(=O)C2CCN(S(=O)(=O)c3cccc4nonc34)CC2)cc1 | -0.634
42 | Clc1ccc(C2=C3CCCCn4c(-c5ccccc5)c[n+](c43)C2)cc1.[Br-] | -82.1
43 | O=C(COC(=O)COc1cccc(C(F)(F)F)c1)NC(=O)NC1CCCCC1 | -1.9
44 | Cc1c(C(=O)NCCc2ccccc2)oc2ccc(S(=O)(=O)N3CCOCC3)cc12 | -19.1
45 | COc1ccc(/C(C)=N/NC(=O)c2cc(C)[nH]n2)c(OC)c1 | 1.33
46 | CSc1cccc(NC(=O)C2CCCN(S(=O)(=O)c3cccs3)C2)c1 (centres unmarked) | 3.76
47 | Cc1ccc(-c2nn(-c3ccccc3)cc2C(=O)NCCCN2CCCC2=O)cc1 | -17.1
48 | CN1CCN(NC(=O)c2ccc(Cl)c([N+](=O)[O-])c2)CC1 | 8.74
49 | Cc1cc(C)c(C)c(S(=O)(=O)NCC(=O)N2CCCC2)c1C | 7.49
50 | COc1ccccc1N1CCN(c2ccc3ccccc3n2)CC1 | -36.5
51 | CC(C)c1ccc(OCC(=O)NC2=NCCS2)cc1 | 1.4
52 | COC(=O)COc1coc(CN2CCN(c3cccc(Cl)c3)CC2)cc1=O | -11.4
53 | COc1ccc(-c2cc(C(=O)N3CCN(c4ccccn4)CC3)c3ccccc3n2)cc1 | -5.51
54 | COc1ccc([C@H]2CC(=O)C=C(c3cccc(C#N)c3)C2)cc1 | -72.3
55 | COCCN(C(=O)c1ccccc1)c1nc(-c2ccc(OC)cc2)cs1 | 28.5
56 | CC(C)c1cccc(C(C)C)c1NC(=S)Nc1cccc(Cl)c1 | 5.01
